Screening data deposited in PubChem BioAssay by National Center for Advancing Translational Sciences (NCATS).
Hits are enriched below; roughly 5.1% of the tested compounds scored in any of these assays.
TSHR agonist = activates the human thyroid stimulating hormone receptor | P16473 | HEK293-CNG-TSHR cells (CNG channel as cAMP sensor), membrane potential dye, cAMP | Potency, µM (top dose mostly 57.1 µM), actives largely listed as activators | 0.48% of 73,000 active | AID 926; active means well fitted activation curve with a large enough effect in the main read-out, with a control signal flat, not every such curve was filed as active; inconclusive means small, poorly fitted or top-dose-only effect, or a change in a side signal; inactive means no such curve, though single readings can be large or run the other way; reference of the percent scale not stated here;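 further: the control signal comes from parental cells without the receptor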
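cAMP rise detected as CNG-channel membrane depolarization by fluorescent dye (emission 590 nm), 30 min after compound, following 60 min dye loading containing 100 uM RO 20-1724 at room temperature. Cells: TSHR/CNG HEK 293, with parental CNG HEK 293 as control.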
DNA Pol III inh = blocks replication by bacterial DNA polymerase III holoenzyme; reconstituted DNA polymerase III holoenzyme replication, biochemical; Potency, µM (doses to about 57.1 µM); 0.25% of 71,000 active; AID 603
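Reconstituted *E. coli* holoenzyme (0.35 nM Pol III, 1 nM beta, 154 nM SSB, 2 nM primase) was preincubated with compound for 15 min at RT. Synthesis on 1.4 nM ssM13Gori ran 35 min, then was stopped with PicoGreen/EDTA and read as dsDNA fluorescence.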
HEK293 cAMP cs = parental HEK293 cAMP activation (counter-screen); parental HEK293 CNG cAMP sensor, membrane potential fluorescence; Potency, µM (highest dose often 57.1 µM), actives largely listed as activators; 2.5% of 73,000 active; AID 938; further: nearly all actives have a fitted effect of over 55% in size
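Parental HEK 293 cells stably expressing a modified CNG channel (no TSHR) report cAMP rise as membrane depolarization. Membrane potential dye with 100 uM RO 20-1724 was loaded for 60 min at room temperature, then compound added for 30 min; fluorescence read at 590 nm.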
Hsp90 Hop PPI = changes Hsp90-Hop TPR2A binding signal, up or down; Potency, µM (series often up to 57 µM); AlphaScreen TPR2A-His6 binding biotin-Hsp90 C-terminal peptide; AID 595; 0.44% of 71,000 active; active means well fitted curve in either direction with a large enough effect; inconclusive means small, poorly fitted or top-dose-only effect, or another doubt
Tau fil binding = binders of human tau filaments; P10636; 2% of 71,000 active; Potency, µM (highest dose often 57.1 µM); AID 596; recombinant tau filaments, thioflavin S fluorescence, 15 h; filaments grown with octadecylsulfate alongside compound;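 further: actives lower thioflavin S fluorescence by blocking filaments or displacing dye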
Target sequence (P10636 whole entry, looked up): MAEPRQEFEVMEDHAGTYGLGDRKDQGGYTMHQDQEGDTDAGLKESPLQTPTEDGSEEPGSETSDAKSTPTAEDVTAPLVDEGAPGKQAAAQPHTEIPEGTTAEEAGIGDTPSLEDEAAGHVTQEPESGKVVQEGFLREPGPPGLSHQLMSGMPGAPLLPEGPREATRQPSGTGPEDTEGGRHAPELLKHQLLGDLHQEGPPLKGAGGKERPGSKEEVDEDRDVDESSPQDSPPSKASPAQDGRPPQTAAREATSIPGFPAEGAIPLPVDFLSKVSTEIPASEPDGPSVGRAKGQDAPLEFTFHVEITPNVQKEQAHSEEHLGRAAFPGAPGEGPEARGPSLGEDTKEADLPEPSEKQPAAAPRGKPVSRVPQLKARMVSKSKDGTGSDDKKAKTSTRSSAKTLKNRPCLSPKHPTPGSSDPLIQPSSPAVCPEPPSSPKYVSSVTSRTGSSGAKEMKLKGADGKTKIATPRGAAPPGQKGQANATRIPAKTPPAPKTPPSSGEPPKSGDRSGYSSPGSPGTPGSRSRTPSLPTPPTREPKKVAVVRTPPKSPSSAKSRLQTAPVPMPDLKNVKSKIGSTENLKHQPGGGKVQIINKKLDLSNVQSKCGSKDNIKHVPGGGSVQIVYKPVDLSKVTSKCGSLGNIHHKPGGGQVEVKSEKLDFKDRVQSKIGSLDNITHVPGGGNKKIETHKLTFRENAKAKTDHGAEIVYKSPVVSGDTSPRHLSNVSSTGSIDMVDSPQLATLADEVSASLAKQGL
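Tau 2 uM in ThS buffer dispensed; compound added; 60 uM ODS added (finals 1 uM tau, 30 uM ODS); 15 h 37 C; fluor ex450/em510.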
Numbers stand for hits; - = inactive; ? = inconclusive; . = no result given; ! = a repeat was not active; [ ] = dose if it differs, or a comment. Unless noted, the call rests on the fitted dose curve; in most records, active means well fitted curve in the direction sought with a large enough effect; inconclusive means small, poorly fitted or top-dose-only effect, or another doubt; inactive means no such curve, though single readings can be large; an effect the other way counts as inactive or inconclusive.

SMILES | TSHR agonist | DNA Pol III inh | HEK293 cAMP cs | Hsp90 Hop PPI | Tau fil binding
Cc1nnc(Sc2nc(Sc3nnc(C)s3)nc(N3CCN(C)CC3)n2)s1 | - | - | - | - | -
CS(=O)(=O)Nc1cccc(-c2nc(NCc3ccccc3)c3ccccc3n2)c1 | ? | - | 25.1µM | - | -
Cc1ccc(NC(=O)CCNS(=O)(=O)c2cccc3nonc23)cc1 | - | - | - | - | -
N#CC1=C(N)OC2=C(CCC/C2=C/c2ccoc2)C1c1ccoc1 (stereo not drawn) | 25µM | - | - | - | -
O=S(=O)(c1cccs1)N1CN(CC2CCCO2)c2nc3ccccc3nc21 (stereo not drawn) | 25µM | - | - | - | -
COc1ccc2[nH]c3ccccc3c2c1 | - | - | - | - | -
CCCCCS(=O)(=O)CCCCCCCCCCn1c(-c2ccc(O)cc2)c(C)c2cc(O)ccc21 | - | . | - | . | .
Cc1ccc(C(=O)Nc2ccc(S(=O)(=O)O)c3cc(S(=O)(=O)O)cc(S(=O)(=O)O)c23)cc1NC(=O)c1cccc(NC(=O)Nc2cccc(C(=O)Nc3cc(C(=O)Nc4ccc(S(=O)(=O)O)c5cc(S(=O)(=O)O)cc(S(=O)(=O)O)c45)ccc3C)c2)c1 | ? | 31.6µM | ? | ? | ?
O=C(C1CCC(CNS(=O)(=O)c2cccs2)CC1)N1CCCCC1 (stereo not drawn) | -[11.4 µM] | - | - | - | -
CCCn1c(C)nc2c(NCCCN(C)C)nc(C)nc21 | - | - | - | - | -
CCn1c2ccccc2c2nc3cc(S(=O)(=O)N4CCOCC4)ccc3nc21 | - | - | - | - | 25µM
O=c1oc2ccccc2n1CSc1nc2ccccc2s1 | ? | - | 25µM | ? | -
O=C(O)c1ccc(F)c(S(=O)(=O)Nc2cccc(F)c2)c1 | - | . | - | . | .
CCOC(=O)C(CC)Sc1nnc2n1C(C)(C)Cc1ccccc1-2 (stereo not drawn) | ? | - | 20µM | - | -
Cc1cccc([C@@H]2CN(C)CCc3c2cc(O)c(O)c3Cl)c1 | ? | - | 25µM | - | ?
COc1ccc(-c2cc(C(=O)N3CCCc4ccccc43)no2)cc1 | ? | - | 20µM | - | -
O=C(NCc1ccc(F)cc1)C1CCN(C(=O)NCc2ccccc2)CC1 | ? | - | 4µM | - | -
O=c1/c(=C/c2ccco2)sc2nc(-c3ccccc3Br)nn12 | - | - | - | - | -
CCc1nnc(NC(=O)c2ccc(OC)cc2OC)s1 | ? | - | 25µM | - | -
CC(C)c1nc2sc3c(SCC(=O)NCc4ccco4)ncnc3c2c2c1CCC2 | - | - | - | - | -
O=C(NCCc1ccccc1)C1CCN(S(=O)(=O)N2CCCC2)CC1 | ? | - | 25µM | - | -
CCc1cc2ccc(OC)cc2nc1SCC(=O)Nc1cc(C)on1 | ? | - | ? | - | -
COc1ccc(OC)c(-c2cc(C(=O)N3CCCc4ccccc43)no2)c1 | ? | - | ? | - | -
Oc1c(C(c2ccccc2)N2CCCCC2)sc2ncnn12 (stereo not drawn) | - | - | - | ? | -
Cc1cc(N2CCN(C/C=C/c3ccccc3)CC2)n2ncnc2n1 | ? | - | ? | - | -
SMILES | TSHR agonist | DNA Pol III inh | HEK293 cAMP cs | Hsp90 Hop PPI | Tau fil binding
CCCCNc1nc2ccccc2n1CC(=O)N1CCc2ccccc2C1 | ? | - | 2µM | - | ?
Cc1cccc(NS(=O)(=O)c2ccc(Cl)c(C(=O)O)c2)c1 | - | . | - | . | .
CC(=O)O[C@]1(C)N=NC2(CCCCC2)O1 | -[11.4 µM] | -[11.4 µM] | -[11.4 µM] | -[11 µM] | -[11.4 µM]
Cc1ccc(N(CC(=O)Nc2cccc(C)c2)S(=O)(=O)c2cccc3nonc23)cc1 | - | - | - | - | 16µM
CS(=O)(=O)c1ccc(/C=N\NC(N)=S)cc1 | -[11.4 µM] | -[11.4 µM] | -[11.4 µM] | -[11 µM] | -[11.4 µM]
O=C(O)c1ccc(NS(=O)(=O)c2ccsc2C(=O)O)c(O)c1 | - | . | - | . | .
O=C(C1CCCN(S(=O)(=O)c2cccc3nsnc23)C1)N1CC=C(c2ccccc2)CC1 (stereo not drawn) | - | - | - | - | -
O=C(Nc1cccc(C(F)(F)F)c1)C1CCCN(c2ncccn2)C1 (stereo not drawn) | ? | - | 25µM | - | -
O=C1c2ccccc2C(Nc2ccc(F)c(Cl)c2)N1Cc1ccco1 (stereo not drawn) | . | - | - | - | 13µM
O=C(O)CC12C[C@H]3C[C@@H](CC(O)(C3)C1)C2 | -[11.4 µM] | -[11.4 µM] | -[11.4 µM] | -[11 µM] | -[11.4 µM]
Cc1ccc(N(Cc2ccco2)C(=O)c2cccc(S(=O)(=O)N(C)C)c2)cc1 | 20µM | - | - | - | -
Cc1cc(NC(=O)COC(=O)c2ccc(S(=O)(=O)N3CCCc4ccccc43)cc2)no1 | 16µM | - | - | - | -
CC[C@H](CN(C)C)C(=O)c1ccco1 | -[11.4 µM] | -[11.4 µM] | -[11.4 µM] | -[11 µM] | -[11.4 µM]
Cc1nc2cncnc2n(Cc2ccccc2Cl)c1=O | - | - | -[0.457 µM] | - | 16µM
Cn1c(=O)n(CC(=O)OCc2ccccc2)c(=O)c2c1nc1n2CCCN1C1CCCCC1 | - | - | - | - | -
O=C1c2ccccc2C(Nc2ccc3c(c2)OCO3)N1Cc1ccco1 (stereo not drawn) | - | - | - | ? | 13µM
CC(=O)N(O)[C@@H]1c2cc(C#N)ccc2OC(C)(C)[C@H]1O | - | . | - | . | .
CN1CCc2c(sc3c2c(=O)n(-c2ccccc2)c2nnc(SCc4ccc(F)cc4)n32)C1 | - | - | - | - | 4µM
Cc1cccc2c(=O)oc(-c3ccc4c(c3)C(=O)N(CC3CCCO3)C4=O)nc12 (stereo not drawn) | - | - | - | - | -
Cc1cc(Cl)ccc1OCC(=O)Nc1ccccc1N1CCOCC1 | ? | - | ? | - | -
COC(=O)N1CCC2(CC1)CN(c1ccncc1)C2 | - | - | - | - | -
FC(F)(F)c1cc(-c2ccccc2)nc(NCC2CCCO2)n1 (stereo not drawn) | . | - | - | 32µM | -
CN(C)c1ccc(N=Nc2cccc3ccoc23)cc1 | -[11.4 µM] | -[11.4 µM] | -[11.4 µM] | 4µM | 4µM
CCOc1ccc2[nH]c(=O)c(CN(Cc3cccs3)Cc3nnnn3C(C)(C)CC)cc2c1 | ? | - | 20µM | - | -
CC[C@H](C)C(=O)O[C@@H]1CCC=C2C=C[C@H](C)[C@@H](CC[C@H]3C[C@@H](O)CC(=O)O3)[C@H]21 | - | - | - | - | -
SMILES | TSHR agonist | DNA Pol III inh | HEK293 cAMP cs | Hsp90 Hop PPI | Tau fil binding
COc1cccc(CNC(=O)C2CCN(c3cnccn3)CC2)c1 | ? | - | ? | - | -
COc1ccc(C)cc1NC(=O)CSc1nnc(-c2ccccn2)n1Cc1ccco1 | ? | - | 10µM | - | -
CCCCc1ccc(Nc2ncnc3nc[nH]c23)cc1 | - | - | - | - | -
O=C(CCCC(=O)N1CCCc2ccccc21)N1CCCc2ccccc21 | - | - | - | - | -
CN(C)c1ccc(/C(=N\O)C(F)(F)F)cc1 | -[11.4 µM] | -[11.4 µM] | -[11.4 µM] | -[11 µM] | -[11.4 µM]
CC(Oc1ccccc1Br)C(=O)N1CCc2ccccc21 (stereo not drawn) | ? | - | ? | - | -
Cc1noc(C)c1-c1nc(NCc2ccccc2)c2ccccc2n1 | ? | - | 25.1µM | - | -
Cc1ccc(-c2nc3ccccc3[nH]2)s1 | - | - | - | - | 13µM
